Among the data in PubChem BioAssay (NCI) are growth inhibition values, retold here.

The panel holds about 79,000 compounds, 15% with a hit somewhere; the sample as a whole holds those more often. Unmarked numbers belong to inactive results. Activity calls are given as the source filed them. No stated cut-off is given here; in the data, active means growth inhibition above about 70%; inactive means the rest.

The nature of the test: NCI Yeast Anticancer Drug Screen. Data for the mec2-1 strain (AID 157). The note with it: S. cerevisiae mec2-1 strain, at 50.0 µM, stronger effect = higher value. The essentials:
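Vehicle-treated cultures served as reference for growth inhibition of compound-exposed mec2-1 yeast.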
Turning to `CC(=O)OCCOCCCl`, the growth inhibition was 20.2%.

For `Cc1ccc(Sc2ccc3ccccc3c2)nc1`, the growth inhibition was -8.2%.

As for `CC(C)=C1C2CCC1[C@H](COS(C)(=O)=O)[C@@H]2COS(C)(=O)=O`, the growth inhibition is 6.5%.

Take `N[C@@H]1CCCC[C@H]1O`: the growth inhibition is -5.5%.

As to `CCC1=CCN2CCC34c5cc(C6(C(=O)OC)CC7CC(CC)CN(CCc8c6[nH]c6ccccc86)C7)c(OC)cc5N(C)C3C(O)(C(=O)OC)C(OC(C)=O)C1C24` (stereo not given), the growth inhibition is 9.25%.

For the compound `COC(=O)C1(CC(=O)c2ccc(F)cc2)NC(=S)NC(=O)C1C#N` (stereo not given), the growth inhibition is 2%.

Consider `Cn1c(=O)c2c(nc(Br)n2CC(=O)c2ccc([N+](=O)[O-])cc2)n(C)c1=O`, for which the growth inhibition was 16.1%.

`CC(=O)NC(C)c1ccc2ccccc2c1` (stereo not given): the growth inhibition was 14.8%.

Take `O=C(NNC(=O)c1cccc(F)c1)c1cccc(F)c1`: the growth inhibition was -8.1%.

Regarding `CCOC(=O)C1=C(O)c2c(OC)ccc(OC)c2C(=O)C1=O`, the growth inhibition was -43.5%.

For the compound `NC(CSCC(=O)O)C(=O)O` (stereo not given), the growth inhibition was -3.85%.

Turning to `Clc1c(Cl)c(Cl)c(CSCc2c(Cl)c(Cl)c(Cl)c(Cl)c2Cl)c(Cl)c1Cl`, the growth inhibition is -7%.

As for `CCCCCCCNc1ccc(C(=O)OCC)cc1`, the growth inhibition is 5.35%.

Turning to `Oc1c(Cl)cc(N=Cc2ccc(N(CCCCl)CCCCl)cc2)cc1Cl`, the growth inhibition was 14.7%.

Take `COc1ccc2c3ccc4c(c3n(C)c2c1)C(=O)c1ccccc1C4=O`: the growth inhibition is -36.2%.

Regarding `Cc1ccsc1/C=N/Nc1ncccn1`, the growth inhibition was 10.7%.

For the compound `O=C1Nc2ccccc2C1=O`, the growth inhibition was 11.4%.

In the case of `CC(C)C(CN)(C(C)C)C(C)C`, the growth inhibition was 9.65%.

On to `O=C(NCCCN1CCN(CCCNC(=O)Nc2ccc(Br)cc2)CC1)Nc1ccc(Br)cc1`, for which the growth inhibition is 10.8%.

Regarding `Cc1ccccc1C1=CCCCCC1`, the growth inhibition was -17.6%.

With `O[C@]12c3ccccc3C1CCCCC2N1CCOCC1` (stereo not given in full), the growth inhibition was -41%.

For the compound `Cc1ccnc(SCC(=O)O)n1`, the growth inhibition was -1.9%.

As for `COc1cc(C2=N/C(=C\C=C\c3ccccc3)C(=O)O2)cc(OC)c1OC`, the growth inhibition is 16%.

As to `CC(C)(C)CC(C)(O)COC(=S)S` (stereo not given), the growth inhibition is -18%.

Consider `Cc1ccc(S(=O)(=O)Nc2ccc(C(=O)NC(CCC(=O)O)C(=O)O)cc2)cc1` (stereo not given), for which the growth inhibition is 2.95%.

With `Nc1n[n+](-c2ccc(Cl)cc2)no1`, the growth inhibition is 87.8% (active).

As for `O=C(C[n+]1ccccc1-c1ccccn1)c1ccc(-c2ccccc2)cc1`, the growth inhibition is 10.7%.

With `C[N+]([O-])=C(c1ccccc1)c1ccccc1`, the growth inhibition was 5.55%.

With `CCOc1ccc(C(=O)OC)cc1`, the growth inhibition was -3.45%.

As to `O=C(O)c1c(Br)c(Br)c(Br)c(Br)c1C(=O)Nc1ccccc1F`, the growth inhibition is -3.3%.

With `O=C(OCCCl)C1CC2C=CC1C2` (stereo not given), the growth inhibition is -10.1%.

As for `CCc1cccc(CC)c1NC(=O)c1ccc(C)cc1`, the growth inhibition was -30%.

For `Nc1nn(CC(O)CO)c(=O)s1` (stereo not given), the growth inhibition is 15.7%.

`Nc1nc2ccccc2[nH]1`: the growth inhibition was -0.3%.

With `COc1ccc(N=Nc2c(C)c(C#N)c(=S)n(C3OC(COC(C)=O)C(OC(C)=O)C(OC(C)=O)C3OC(C)=O)c2-c2ccccc2)cc1` (stereo not given), the growth inhibition is -8.9%.

`[N-]=[N+]=NCC1OCOC1C1OCOC1CN=[N+]=[N-]` (stereo not given): the growth inhibition was 10.6%.

Consider `COC1OC(COC(c2ccccc2)(c2ccccc2)c2ccccc2)C(OS(=O)(=O)c2ccc(C)cc2)C(OC(=O)c2ccccc2)C1OC(=O)c1ccccc1` (stereo not given), for which the growth inhibition is -6.7%.

As to `Cc1ccc(C)c2c1C(=O)c1ccccc1C2(O)C#Cc1ccccc1` (stereo not given), the growth inhibition is 1.45%.

In the case of `CN(c1ccccc1)c1nc(Cl)c(Cl)c(Cl)n1`, the growth inhibition was -11.5%.

For the compound `O=C(NC1CCCCC1)OC/C=C\c1ccccc1`, the growth inhibition is -12.7%.
